According to ChEMBL document CHEMBL3988442, “University of Dundee, Small-Polar-MMV Screening Library” (2021):
The whole screen tested about 48,000 compounds, of which about 13,000 (27%) showed an effect of 50% or more. Some of the results follow.

Tested on: Wolbachia pipientis
Experiment: Anti-Wolbachia Cell-Based Screen
Format: functional
Design: scale not given: in the data most compounds retested in dose-response had high values
Details: 5 µM

Row | Structure (SMILES) | Percent Effect
1 | CCOCCn1c(=O)[nH]c2cc(C(=O)N(C)Cc3nc(C)cs3)ccc21 | -23.7%
2 | Cc1nccn1-c1cc(CNC(=O)c2ccnc(N(C)C)c2)ccn1 | 25.84%
3 | CO[C@H]1CCN(S(=O)(=O)c2cccs2)[C@H]1Cc1cccnc1.O=C(O)C(F)(F)F | -2.032%
4 | COc1nc2c(cc1C(=O)N1C[C@@H](N)C[C@H]1C(=O)NC(C)C)CCC2 | 2.559%
5 | CCc1nc(C)sc1CN1CC[C@](O)(CC)[C@H](O)C1 | 116.1%
6 | O=C(O)C(F)(F)F.c1csc(CN2CCCn3cnc(COCC4CC4)c3C2)n1 | -1.239%
7 | CN1CCOC[C@H]1c1nc(C(C)(C)C)c[nH]1 | 12.45%
8 | Cc1cc(-c2nn(C)c(Cl)c2CN2CCOCC2CC(=O)O)no1 (stereo not drawn) | 1.04%
9 | COc1ccccc1[C@@H]1CN(C(=O)Cc2csc(C)n2)C[C@H]1C(=O)O | 12.9%
10 | CCCN(CC1CC1)C(=O)CN1CCCC1c1cnn(C)c1 (stereo not drawn) | -10.58%
11 | COC(=O)c1ccc2c(-c3ccnc(NCCO)n3)c[nH]c2c1 | 85.03%
12 | Cc1ccc(N(C)C2CCN(C(=O)c3ccsc3)CC2)nn1 | -0.5839%
13 | COCCN1CCN(CCCc2nnnn2-c2ccccc2)CC1 | -6.154%
14 | Cc1cc(CN2CCN(CCOc3cccc(C#N)c3)CC2)no1 | -1.661%
15 | O=C(NC1(c2nccs2)CCCC1)c1cc(C2CC2)on1 | -6.868%
16 | COC(=O)c1ccc(CN2CCC(c3noc(C)n3)CC2)s1 | 44.67%
17 | CCOc1nnc(CN2CCC(c3cc4ccccc4[nH]3)CC2)s1 | -12.75%
18 | O=C(Cc1cccs1)N1CCC2(CCCN(CC3CCOCC3)C2)C1 (stereo not drawn) | -3.748%
19 | c1cnn(CCNCc2nnc(C3CC3)o2)c1 | -6.862%
20 | CC(O)CN1CCN(C(=O)c2ccc(N(C)C)nn2)CC1 (stereo not drawn) | 2.216%
21 | CCOc1ncccc1CNC(=O)CN1CCCCCC1=O | -62.17%
22 | CN(Cc1cccc2cnccc12)C(=O)CCc1n[nH]c2c1CCCC2 | 113.4%
23 | COc1ccc2c(CN3CCN(Cc4cccc(F)c4)CC3)n[nH]c2c1 | 2.522%
24 | CC(=O)N1CCC(c2nccnc2-c2ccc(C(=O)O)cc2)CC1 | 96%
25 | CC(NCc1ccncc1)c1ccc(N2CCN(C)CC2)c(F)c1.Cl (stereo not drawn) | 1.312%
26 | COc1ccc(-n2ncc(C(C)NC3CCOCC3)c2C)cc1 (stereo not drawn) | -6.318%

Row | Structure (SMILES) | Percent Effect
27 | CCNC(=O)Nc1c(C)cnn1Cc1cc(F)ccc1F | -3.451%
28 | Cn1c(CCCNc2nccnc2C#N)nc2ccccc21 | -4.565%
29 | c1ccc2oc(NC3CCCN(Cc4noc(C5CC5)n4)C3)nc2c1 (stereo not drawn) | 2.188%
30 | O=C(Cc1ccc2c(c1)OCO2)N1CCCN(c2ccccc2)CC1 | 5.064%
31 | Cc1ccc(C)c(NC(=O)Nc2c[nH]c(=O)[nH]c2=O)c1 | -8.651%
32 | O=C(Nc1cccc(N2CCN(CC3CC3)CC2)c1)C1CCCO1 (stereo not drawn) | -16.14%
33 | CNC(=O)Cc1noc(-c2cc3c(s2)CCCCCC3)n1 | -5.82%
34 | COCCN1CCC2(CCN(C(=O)c3ccc(F)cc3)CC2)C1=O | 82.71%
35 | Cc1cc(C(=O)N2C[C@@H]3CN(S(C)(=O)=O)CCO[C@@H]3C2)c(C)o1 | -7.965%
36 | CC(NC(=O)Nc1cccnc1N1CCOCC1)c1ccccc1 (stereo not drawn) | -4.6%
37 | COc1cc2[nH]c(=O)c(CN3CCC[C@H]3CO)cc2c(OC)c1OC | 3.209%
38 | O=c1n(Cc2ccccn2)nc(C2CCNCC2)n1Cc1ccccc1 | -4.835%
39 | Cc1cc(Cl)ccc1S(=O)(=O)NCC(C)N1CCN(C)CC1 (stereo not drawn) | 0.8605%
40 | O=C1CC(c2ccc(C(=O)O)cc2)c2ncn(-c3cccc(F)c3)c2N1 (stereo not drawn) | 4.592%
41 | COc1ncccc1NC(=O)N(Cc1ccco1)C1CC1 | 106.8%
42 | CC(C)C(=O)N1CC[C@H]2N(C)CC[C@@]2(C(=O)Nc2cccnc2)CC1.O=C(O)C(F)(F)F.O=C(O)C(F)(F)F | 118.9%
43 | CC(C)CCN1CCNC(=O)C1CC(=O)N1CCc2sccc2C1 (stereo not drawn) | -6.453%
44 | COc1cc(C(=O)NS(=O)(=O)c2cccc(C#N)c2)ccc1C | 0.1033%
45 | Cc1cc(C2CCCN(Cc3cccnc3)C2)n[nH]1 (stereo not drawn) | -3.647%
46 | COCCc1noc(-c2ccc(N[C@H]3CCCCNC3=O)nc2)n1 | -20.61%
47 | Cc1ccc(N2CC[C@@H]3O[C@@H](c4ccncn4)C[C@H]3C2)nn1 | 17.26%
48 | Cl.Cn1nc(C2CCN(C(=O)Cc3cccc(F)c3)CC2)c2cccnc21 | -4.432%
49 | COc1ncccc1CN1CCn2c(C(=O)N3CCCC3)cnc2C1.O=C(O)C(F)(F)F.O=C(O)C(F)(F)F | -2.628%
50 | COCCCn1ccc(NC2CCSCC2)n1 | -2.987%
51 | COc1ccc(C(=O)N2CCCC3(CCCC(=O)N3C)C2)cc1 (stereo not drawn) | 91.19%
52 | CCC(C)Nc1ccc(-c2nc(-c3cccc(OC)c3OC)no2)cn1 (stereo not drawn) | 24.9%

Row | Structure (SMILES) | Percent Effect
53 | Cn1cccc1C(=O)N1CCO[C@@H]2CN(Cc3ccco3)C[C@@H]2C1 | 74.97%
54 | CCn1ncc2c1C(COC)CN(Cc1cnn(C)c1)C2 (stereo not drawn) | 98.55%
55 | Cc1nnc2n1CCN(CC(O)CN1CCC(C)CC1)C2 (stereo not drawn) | -0.2217%
56 | O=C1NCCCCC1SCc1coc(-c2cccc(F)c2)n1 (stereo not drawn) | -23.71%
57 | COc1ccc(CN(C)[C@@H]2CN(C(=O)c3cccs3)C[C@H]2O)cc1 | -2.392%
58 | CN(CCC#N)C(=O)CN1CCCN(Cc2noc(C3CC3)n2)CC1 | -26.77%
59 | Cc1nccc(N2CC[C@@H]3[C@@H](CCC(=O)N3CCc3ccccc3)C2)n1 | -6.653%
60 | CCn1cc(NC(=O)NCC(O)CN2CCCCC2)cn1 (stereo not drawn) | -8.278%
61 | CNC(=O)COc1cccc(CNC(=O)c2c(C)noc2C(C)C)c1 | 111.4%
62 | O=C(C1CCC1)N1CCC2(COCc3cnc(N4CCOCC4)nc32)C1 (stereo not drawn) | -15.94%
63 | Cc1ncsc1CN1CC[C@H](O)[C@@H](n2cnc3c(N)ncnc32)CC1 | 93.47%
64 | CN(C)Cc1ccnc(C2CCCN2Cc2ccncc2)n1 (stereo not drawn) | -6.271%
65 | Cc1nc2c(c(NCCc3nccs3)n1)CCN(CC1CC1)CC2 | 100.8%
66 | Cc1cc2c(=O)n3c(nc2s1)CCN(Cc1cncn1C)CC3.Cl | 111.2%
67 | COCCC(=O)NCc1ccc(-c2ccccc2C(=O)O)cn1 | 105.5%
68 | CCc1cc(N2CCCNCC2)n2nc(C)c(C)c2n1 | 3.882%
69 | O=C(Cn1ccnc1)N1C[C@@H]2CC[C@H](Oc3cccc(F)c3)[C@@H]2C1 | 109%
70 | CCCc1nccn1-c1ccc(C(C)O)cc1 (stereo not drawn) | -9.636%
71 | Cc1cnn(C2CCCN(C(=O)c3cc(-c4cccs4)n[nH]3)C2)c1 (stereo not drawn) | -22.99%
72 | Cc1ccc(CC(=O)NC(C)C(=O)N2CCS(=O)(=O)CC2)s1 (stereo not drawn) | 0.993%
73 | Cc1ccc(S(=O)(=O)N2CCOc3ccccc32)cc1C(N)=O | 5.411%
74 | CC(=O)N1CCC(C)(c2cc(C(=O)NCC(C)(C)C)nc(C)n2)CC1 | 109.7%
75 | Cn1ccnc1C1CCN(CCN2CCOCC2)CC1 | -3.118%
76 | c1ccc2c(c1)CC(n1ccnc1-c1cc3n(n1)CCNC3)CO2 (stereo not drawn) | 0.8243%
77 | COCCOc1ccc(NC(=O)C2CCCN(C(N)=O)C2)cn1 (stereo not drawn) | -6.192%
78 | CCc1noc(C2CCN(C(=O)CCn3nc(C)cc3C)CC2)n1 | 2.839%

Row | Structure (SMILES) | Percent Effect
79 | COc1ccc(C2=CCN(C(=O)C3CCS(=O)(=O)C3)CC2)cc1 (stereo not drawn) | 136.7%
80 | COc1cc(-c2cc(C3CCOC3)c(C#N)c(N)n2)ccc1O (stereo not drawn) | -3.198%
81 | CN1C(=O)CCc2cc(NC(=O)C3CC3)ccc21 | -10.85%
82 | O=C(N[C@@H]1CNCCC[C@H]1O)c1ccc(OCc2ccccc2)cc1 | -1.908%
83 | CC(C)C1SCC(=O)Nc2c1cnn2-c1ccc(Cl)cc1F (stereo not drawn) | 70.31%
84 | CCc1c(C)nn(CC(=O)NC(C)c2n[nH]c(C)n2)c1C (stereo not drawn) | 2.562%
85 | CC(C)N1CCCC2(CCN(C(=O)CCCn3cccn3)C2)C1=O (stereo not drawn) | -14.27%
86 | O=C(C1=CCCC1)N1CCC[C@]2(C[C@@H](OCc3ccccn3)CO2)C1.O=C(O)C(F)(F)F | 5.284%
87 | CN(C)CCn1c(=O)oc2ccc(NC(=O)CC(C)(C)C)cc21 | 14.89%
88 | CC(C)N1CCCC2(CCN(C(=O)CCCn3ccnc3)C2)C1=O (stereo not drawn) | -2.08%
89 | O[C@@H]1CN(CC2CC2)CC[C@H]1N1CCN(c2ccccc2F)CC1 | 4.313%
90 | O=C(NC[C@H]1OC[C@@H](NCc2ccccn2)[C@@H]1O)c1ccncc1 | -10.69%
91 | CC(C)N(Cc1cccnc1)C(=O)CNc1ccc(C#N)cc1 | -12.71%
92 | NC(=O)c1cn[nH]c1C1CCCN1C(=O)c1cnccn1 (stereo not drawn) | 109.9%
93 | CN1C(=O)CC[C@@H]2N(C(=O)CCc3cccnc3)CCCC[C@@]21C | 73.04%
94 | CCC(=O)N1CCC2(CC1)CN(CCO)Cc1ccccc12.O=C(O)C(F)(F)F | 102.3%
95 | COCCNC(=O)[C@H]1CN(Cc2nccs2)C[C@H]2OCC[C@@H]12.O=C(O)C(F)(F)F.O=C(O)C(F)(F)F | -11.72%
96 | O=C(O)c1ccc(-c2cscn2)cc1 | -4.979%
97 | CC(=O)N1CCC2(CC1)CC(NS(C)(=O)=O)c1ccccc1O2 (stereo not drawn) | 119.8%
98 | O=C(c1cccc(O)c1)N1CCN(Cc2nnc(C3CCC3)o2)CC1 | 6.828%
99 | Cc1n[nH]c(CN2CCN(c3ncnc4scc(C)c34)CC2)c1Cl | -1.697%
100 | O=C(NCCCC(=O)N1Cc2ccccc2C1)NCc1nccs1 | -8.527%
101 | O=C(NC[C@H]1OC[C@@H]2CCN(C(=O)c3ccco3)C[C@@H]21)C1CC1 | -4.179%
102 | CC(=O)N1CCOC(Cc2cccc(C(F)(F)F)c2)C1 (stereo not drawn) | -10.28%
103 | CN(Cc1ccco1)C1CCC12CCN(C(=O)c1ccncc1)CC2 (stereo not drawn) | -36.28%
